# Screening data from PubChem BioAssay.
# TDP1 cell noCPT: qHTS for Inhibitors of human tyrosyl-DNA phosphodiesterase 1 (TDP1): qHTS in cells in absence of CPT; Potency, µM (highest dose often 46.2 µM), for inactives: at the top dose activity change, negative = growth inhibition, usual class: inhibitors; hit rate 15% among 420,000; DT40 Tdp1-/- hTDP1 cells, no CPT, ATP luminescence, 48 h; also: potency is read from the fitted curve at half-maximal effect; nearly all actives have a fitted effect of over 55% in size
#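 DT40 Tdp1-/-;hTDP1 cells, no CPT (DMSO vehicle only), 400 cells/well; compounds pin-transferred; ≥48 hr, 37 °C; CellTiter-Glo 30 min RT dark, luminescence read.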
# TDP1 block: qHTS Assay for Inhibitors of Tyrosyl-DNA Phosphodiesterase (TDP1). Potency, µM (top dose mostly 130 µM), for inactives: top-dose activity change, negative = inhibition, actives largely listed as inhibitors. AID 485290, 2010. recombinant TDP1, AlphaScreen DNA substrate cleavage. hit rate 0.28% among 350,000. Tyrosyl-DNA phosphodiesterase 1 (Homo sapiens), Q9NUW8; also: potency is read from the fitted curve at half-maximal effect; nearly all actives have a fitted effect of over 40% in size
# Target sequence (Q9NUW8 whole entry, looked up): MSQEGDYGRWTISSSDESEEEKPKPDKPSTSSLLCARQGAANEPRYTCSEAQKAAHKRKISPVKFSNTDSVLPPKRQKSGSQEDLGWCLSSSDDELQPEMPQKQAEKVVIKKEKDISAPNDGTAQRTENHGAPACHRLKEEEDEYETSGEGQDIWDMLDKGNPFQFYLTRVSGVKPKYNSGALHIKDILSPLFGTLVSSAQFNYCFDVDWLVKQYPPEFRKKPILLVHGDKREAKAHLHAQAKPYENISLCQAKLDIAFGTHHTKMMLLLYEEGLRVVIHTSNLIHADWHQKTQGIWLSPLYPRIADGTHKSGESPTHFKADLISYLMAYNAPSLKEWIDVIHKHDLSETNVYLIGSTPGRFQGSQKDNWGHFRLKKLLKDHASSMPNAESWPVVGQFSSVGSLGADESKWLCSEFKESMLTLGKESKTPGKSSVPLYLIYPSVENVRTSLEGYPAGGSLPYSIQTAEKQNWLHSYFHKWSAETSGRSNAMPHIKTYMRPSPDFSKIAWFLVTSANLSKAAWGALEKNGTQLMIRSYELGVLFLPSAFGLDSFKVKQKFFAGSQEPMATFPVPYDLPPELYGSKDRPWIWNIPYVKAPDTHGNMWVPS
#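 Recombinant human Tdp1 (E. coli-expressed, 1 nM final) preincubated with compounds 15 min at room temperature, then 5'-biotin/3'-phosphotyrosine-FITC DNA substrate (15 nM final) added for 5 min. AlphaScreen beads (10 ug/ml final) added 10 min; cleavage lowers signal.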
# ELG1 DNA repair: qHTS screen for small molecules that inhibit ELG1-dependent DNA repair in human embryonic kidney (HEK293T) cells expressing luciferase-tagged ELG1. HEK293T ELG1-luciferase reporter, luminescence, 16 h; DNA damage induced by 5-fluorouridine. Potency, µM (titrated, usually from 46.1 µM), for inactives: top-dose activity change, negative = inhibition, hits mostly inhibitors. hit rate 2.3% among 330,000; also: potency is read from the fitted curve at half-maximal effect; nearly all actives have a fitted effect of over 55% in size
#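 DMSO vehicle served as the neutral condition. Each well held 2,000 cells given 5-fluorouridine plus compound; after 16 hr at 37 °C/5% CO2, ONE-Glo was added and luciferase measured 30 min later.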
# IL-1B inflam inh: qHTS for Inhibitors of Inflammasome Signaling: IL-1-beta AlphaLISA Primary Screen; hit rate 4.7% among 360,000; activity change, % at 57.5 µM; THP-1 LPS/ATP IL-1B secretion, AlphaLISA, 16 h; stronger effect = lower value; in the data active = activity change below about -50%; inconclusive = mostly about -30% to -49%
#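 THP-1 cells pretreated 1 hr with compounds (up to 57.5 uM final), then stimulated with LPS (250 ng/mL final) plus ATP (1.25 mM final); secreted IL-1B measured by AlphaLISA after 16 hr, decreased signal indicating inhibition.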
# Giardia killer: Small Molecules that selectively kill Giardia lamblia: qHTS; Giardia lamblia trophozoite viability; activity change, % at 7.66 µM, hits read low; hit rate 0.15% among 340,000; in the data active = activity change below about -80%; inconclusive = between about -30% and that limit;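 also: parasites exposed to compound for two days anaerobically before the ATP read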
#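 Trophozoites 100 cells/well + cpd; 48 hrs, 37 deg C, anaerobic. ATPLite 1-Step added, 15-30 min RT, luminescence read (ATP-based viability).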
# DT40 TDP1 CPT: qHTS for Inhibitors of human tyrosyl-DNA phosphodiesterase 1 (TDP1): qHTS in cells in presence of CPT | chicken DT40 Tdp1-/-;hTDP1 cells + 20 nM CPT, ATP luminescence, 48 h | Potency, µM (doses to about 46.2 µM), for the others: at the top dose activity change, negative = growth inhibition, actives largely listed as inhibitors | hit rate 12% among 420,000 | AID 686979, 2013; also: potency is read from the fitted curve at half-maximal effect; nearly all actives have a fitted effect of over 55% in size
#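 Chicken DT40 Tdp1-/- cells stably complemented with human TDP1 were seeded at 400 cells/well in medium containing 20 nM camptothecin, exposed to pin-transferred compounds, and grown at 37 °C for at least 48 hr. Viability was read as ATP luminescence.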
# Active calls of the source: *; ? = inconclusive; . = no result shown. Most compounds without a hit are left out; they make up all but 19% or so of the library. Unless noted, calls follow the shape of the dose curve; as a rule, active = well fitted curve in the direction sought with a large enough effect; inconclusive = small, poorly fitted or top-dose-only effect, or another doubt; inactive = no such curve, though single readings can be large; an effect the other way counts as inactive or inconclusive. % is scaled to controls: 0 for no effect and ±100 for the full control effect.
SMILES,TDP1 cell noCPT,TDP1 block,ELG1 DNA repair,IL-1B inflam inh,Giardia killer,DT40 TDP1 CPT
O=c1oc2c3c4c(cc2c(C(F)(F)F)c1CCN1CCOCC1)CCCN4CCC3,16µM*,-8%,-2%,78,-10,16µM*
CN(N=Cc1ccccc1)C(=S)Nc1ccccc1,12µM*,.,.,44,.,-76%
CC[C@@]12C(=O)N(c3ccc(OC)cc3)C(=O)N1[C@H](c1ccc(Cl)cc1)[C@@H]1C(=O)N(C3CCCCC3)C(=O)[C@@H]12,?,.,-1%,?,12,21µM*
Cc1cc(NC(=O)CN2C(=O)NC3(CCCCCC3)C2=O)ccc1Br,21µM*,-1%,?,-13,-19,?
Cc1cccc(NC(=O)CCc2nc3sc4c(c3c(=O)[nH]2)CCCC4)c1,?,.,11%,0,13,?
